Bioassay records (PubChem)
Most compounds without a hit are left out; they make up all but 3.4% or so of the library.
FBW7 activator: human FBW7 E3 ligase activation, primary screen | Q969H0 | AlphaScreen FBW7–phospho-cyclin E peptide binding, activator screen | normalized activity (activation), % at 26.1 µM | 650,000 tested, 0.13% active | AID 1259310; in the data active = normalized activity above about 1.9%;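 also: purified mutant Fbw7 with reduced substrate affinity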
GPR151 ag: activators of human GPR151 | Q8TDV0 | PathHunter beta-arrestin GPR151 cells, luminescence | activation, % at 11.2 µM | AID 1508602 | 650,000 tested, 1% active; in the data active = activation above about 4.9%;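 also: 0% = median of compound wells and 100% = cells with positive control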
Target sequence (Q8TDV0 whole entry, looked up): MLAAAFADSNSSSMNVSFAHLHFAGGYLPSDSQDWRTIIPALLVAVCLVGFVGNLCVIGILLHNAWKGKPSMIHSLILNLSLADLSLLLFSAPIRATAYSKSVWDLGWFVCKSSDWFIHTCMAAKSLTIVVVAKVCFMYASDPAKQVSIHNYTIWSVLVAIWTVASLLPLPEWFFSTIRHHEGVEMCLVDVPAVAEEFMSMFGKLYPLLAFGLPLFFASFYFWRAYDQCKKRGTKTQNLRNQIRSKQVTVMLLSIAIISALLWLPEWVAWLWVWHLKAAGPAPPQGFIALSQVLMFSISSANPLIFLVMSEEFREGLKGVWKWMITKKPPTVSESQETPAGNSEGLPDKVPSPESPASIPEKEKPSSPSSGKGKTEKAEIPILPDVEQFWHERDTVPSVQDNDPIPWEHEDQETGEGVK
TEAD-YAP block: TEAD-YAP interaction inhibition | HEK-TIYL cells, TEAD-Gal4/YAP UAS-luciferase luminescence | inhibition, % at 9.12 µM | 640,000 tested, 1.4% active | AID 1259422; in the data active = inhibition above about 32%;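 also: 0% = median of test compound wells and 100% = reference inhibitor wells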
MITF primary: inhibitors of human MITF; O75030; AlphaScreen MITF homodimerization, bead proximity signal; inhibition, % at 2.6 µM; 650,000 tested, 0.91% active; in the data active = inhibition above about 50%;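 also: 0% = vehicle wells with protein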
An asterisk follows results filed as active.

SMILES	FBW7 activator	GPR151 ag	TEAD-YAP block	MITF primary
COc1ccc2c(c1)CC(c1nc3ccc(-c4cn[nH]c4C)cc3c(=O)[nH]1)CO2 (stereo not drawn)	0	0	32*	4
Nc1nc(CC23CC4CC(CC(C4)C2)C3)cs1	0	1	7	-5
CCn1nc(C)c(CNc2nc(C)c(-c3ccn(C)n3)s2)c1C	0	0	-11	-2
Nc1ncnc2c1ncn2C1OC(COP(=O)(O)OP(=O)(O)O)C(O)C1O (stereo not drawn)	0	2	6	12
CCNc1nc(C)cc(NCc2ccccc2)n1	0	1	-7	5
O=C(COc1cccc(C(F)(F)F)c1)NNC(=O)c1cnccn1	0	-1	5	22
Oc1c(CN2CCN(c3cccc(C(F)(F)F)c3)CC2)cc(Cl)c2cccnc12	-1	0	16	7
Cc1nn(CC(=O)Nc2ccc(Oc3ccc(Cl)cc3)cc2)c(C)c1[N+](=O)[O-]	0	-1	-3	-13
O=C(CSc1nc2[nH]ncc2c(=O)n1-c1ccccc1)Nc1ccc(F)c(F)c1	0	0	61*	1
COc1ccc(CCNc2cc(N3CCN(S(=O)(=O)N(C)C)CC3)ccc2[N+](=O)[O-])cc1OC	0	2	39*	5
Oc1c(C(c2ccc(Cl)cc2)N2CCOCC2)ccc2cccnc12 (stereo not drawn)	0	0	78*	-5
COC(=O)C1=CN(CC23CC4CC(CC(C4)C2)C3)C=C(C(=O)OC)C1c1ccsc1	1.9*	-1	-3	-8
Cc1csc(-c2ccc(C(=O)O)c(Cl)n2)c1	0	-4	13	11
COC(=O)c1ccc(C2Oc3c(OC)cccc3C3CC(c4cccc(OC)c4)=NN32)cc1 (stereo not drawn)	0	-3	63*	19
Cc1nc2c(-c3ccc(Cl)cc3)cnn2c(N)c1-c1ccccc1	0	-2	89*	14
CCC(CO)Nc1ccc2ncc(-c3cccc(OC)c3)n2n1 (stereo not drawn)	-1	-1	57*	8
COc1ccc(C2(O)CN(c3cc(OC)ccc3OC)C3=[N+]2CCCS3)cc1 (stereo not drawn)	0	-1	-1	15
NC(=O)c1ccccc1Nc1cc(NC(=O)Cc2ccc(F)c(F)c2)ncc1C(F)(F)F	0	1	92*	9
O=C(CCl)NC(=O)NC1CCCCC1	0	1	18	13
Cc1nc2ccccc2n1CC(O)COc1ccc(C(C)(C)C)cc1 (stereo not drawn)	0	1	47*	-4
O=C(O)CCN1C(=O)/C(=C\c2ccccn2)SC1=S	0	1	26	8
CCCCCC(=O)N1c2ccccc2NC2=C(C(=O)CC(c3ccc(N(CC)CC)cc3)C2)C1c1ccco1 (stereo not drawn)	0	0	47*	22
c1cnc2ccc(Nc3nccc(Nc4ccc(N5CCOCC5)cc4)n3)cc2c1	0	5	82*	24
O=C(c1ccn(-c2ccnc(Nc3ccc(N4CCOCC4)cc3)c2)n1)N1CCC(O)CC1	0	0	60*	-2
Cc1ncc(CO)c(/C=N/NC(=S)Nc2cccc(Cl)c2)c1O	-1	1	1	38
SMILES	FBW7 activator	GPR151 ag	TEAD-YAP block	MITF primary
COC1CC(NC(=O)c2cnc(N3CCN(c4ncccn4)CC3)c3ccccc23)CC(OC)C1OC (stereo not drawn)	0	2	72*	-3
CCOC(=O)c1cnc2ccc(C)cc2c1NCCCN1CCOCC1	0	0	38*	-20
Cc1ccc(CC(=O)N2CC(=O)Nc3ccccc32)cc1	0	4	45*	6
Cc1cc(NCc2cccc(C(F)(F)F)c2)nc(Nc2ccc(-n3ccnc3)cc2)n1	0	1	50*	0
Cc1ccccc1OCC(=O)Nc1cccc(NC(=O)COc2ccccc2C)n1	0	0	-4	13
CC1=NN(c2ccccc2)C(=O)/C1=C/c1cccn1-c1ccccc1	-1	-1	-44	64*
CCOC(=O)c1ccc(NC(=O)c2c(NCc3cccc(F)c3)sc3c2CCC3)cc1	0	1	-4	-5
COc1ccc(C(=O)Nc2c(N)nc(SCC(=O)NC3CCCC3)[nH]c2=O)cc1	0	-1	6	6
Cc1ccc2nc(/C(C#N)=C/c3ccccc3OC(=O)c3ccccc3)[nH]c2c1	0	-1	52*	12
CCn1cc(/C=C(\NC(=O)c2ccc(OC)cc2)C(=O)NCCO)c2ccccc21	0	1	8	14
O=C(CCN1CCN(c2ccc(Cl)cc2)CC1)Nc1ccccc1C(F)(F)F	0	0	11	1
COc1cccc(CN2CCC(C(=O)NC(C)C)CC2)c1	1	1	3	46
OCCNc1nc(Nc2ccc3ncccc3c2)nc2c1ncn2-c1ccccc1	0	-1	45*	19
